Data published in PubChem BioAssay (Tox21).
Inconclusive results are not listed. A call without a number means that no potency is given here. Calls of active or inactive are those of the source. The call rests on the fitted dose curve.

assay: qHTS assay to identify small molecule agonists or antagonists of the thyroid stimulating hormone receptor (TSHR) signaling pathway - wild type cell line counter screen (AID 1259384); conditions: HEK293 wild type, cAMP HTRF counter-screen; series mostly up to 92.4 µM; cAMP activity change: at the top concentration
Excerpt: U.S. Tox21 Program National Center for Advancing Translational Sciences [NCATS] NIH Chemical Genomics Center [NCGC] U.S. Environmental Protection Agency [EPA] National Institutes of Environmental Health Sciences [NIEHS] National Toxicology Program [NTP] U.S. Food and Drug Administration [FDA] Tox21 Assay Overview: TSHR is the receptor for thyrotropin (thyroid stimulating hormone or TSH), a member of the glycoprotein hormone family. TSH is released by the anterior pituitary gland and is the main regulator of thyroid gland growth and development. Upon binding circulating thyrotropin, a G-protein signal cascade activates adenylyl cyclase and […] cAMP concentration is increased. cAMP is a key second messenger involved extensively in cellular signal transduction pathways associated with the majority of G-protein coupled receptors (GPCRs). The activation of these GPCRs by neurotransmitters, lipids, nucleotides, peptides and hormones results in the activation or the inhibition of plasma membrane-bound adenylate cyclase through heterotrimeric G-proteins. A cell-based TSHR-Hek293 assay can be used to identify TSHR agonists. To eliminate the false positive compounds identified from screening a cell-based TSHR-Hek293 cell line, cAMP assay in a wild type Hek293 cells was used as a counter screening.
Tox21 Assay Protocol Summary: Hek293 cells (wild type) were dispensed at 800 cells/4 uL/well in 1536-well white plates using a Multidrop dispenser. After the assay plates were incubated at a 37 C/5% CO2 incubator for 18 hrs, 23 nL of compounds dissolved in DMSO, positive controls or DMSO only was transferred to the assay plate by a pin tool, followed by 1 ul medium containing Ro20-1724. After 30 min of incubation at room temperature, 2.5 ul/well of cAMP-d2 and 2.5 ul/well of anti-cAMP-cryptate were added respectively into the assay plates using a Flying Reagent Dispenser. The plates were incubated at room temperature for 1 hr. The fluorescence intensity in the plates was measured using an Envision plate reader. Each test compound was measured at 15 concentrations and in triplicates.

Compound	Potency	cAMP activity change
Cc1cccc2n[nH]nc12	inactive	–
Clc1ccc2c(c1)C(N1CCNCC1)=Nc1ccccc1O2	inactive	–
OCC(CO)N[C@H]1C[C@](O)(CO)[C@@H](O)[C@H](O)[C@H]1O	–	-0.0135% [at 42.5 µM, hits give high values] (inactive)
CCC(CO)(CO)COCC(CC)(CO)CO	–	-5.58% (inactive)
CCCN[C@H]1CCc2nc(N)sc2C1	inactive	–
Oc1ccc(Cl)cc1Cc1cc(Cl)ccc1O	inactive	–
CCc1ccc(C(c2ccc(CC)cc2)C(Cl)Cl)cc1	inactive	–
COC(=O)/C=C/c1ccccc1	inactive	–
BrC1CCC(Br)C(Br)CCC(Br)C(Br)CCC1Br (stereo not given)	inactive	–
OCCOCCN1CCN(C(c2ccccc2)c2ccc(Cl)cc2)CC1 (stereo not given)	inactive	–
COC(=O)[C@H]1[C@H]2C[C@@H]3c4[nH]c5cc(OC)ccc5c4CCN3C[C@H]2C[C@@H](OC(=O)c2cc(OC)c(OC)c(OC)c2)[C@@H]1OC	inactive	–
O=Cc1ccc(Cl)cc1	–	-0.925% (inactive)
NC(Cc1ccc(Cl)cc1)C(=O)O (stereo not given)	–	-3.62% [at 0.349 µM, hits give high values] (inactive)
CC(=O)CC(C)=O	–	1.63% (inactive)
NNCCc1ccccc1	inactive	–
CCCOC(=O)c1cc(O)c(O)c(O)c1	inactive	–
C/C=C/c1ccc(OCC)c(O)c1	inactive	–
CCOc1ccc2c(c1)C(C)=CC(C)(C)N2	inactive	–
O=C1NCC2(CCN(CCc3ccccc3)CC2)O1	–	1.01% [at 42.5 µM, hits give high values] (inactive)
Cc1cc(C2(c3cc(C)c(O)cc3C)OS(=O)(=O)c3ccccc32)c(C)cc1O	–	-7.74% (inactive)

Compound	Potency	cAMP activity change
CN1C(=O)c2ccc([N+](=O)[O-])cc2C1=O	–	0.455% (inactive)
C1COC(NC(C2CC2)C2CC2)=N1	–	-1.05% [at 42.5 µM, hits give high values] (inactive)
CC1=C(C=O)C(C)(C)CC=C1	–	0.391% (inactive)
Oc1c(Cl)cc(Cl)cc1Sc1cc(Cl)cc(Cl)c1O	inactive	–
CNCCC(Oc1ccc(C(F)(F)F)cc1)c1ccccc1 (stereo not given)	inactive	–
OCCN1CCNCC1	inactive	–
CC(C)(C)NCC(O)COc1ccccc1OCC1CCCO1 (stereo not given)	–	-2.49% [at 42.5 µM, hits give high values] (inactive)
CC(C)(C)c1ccccc1	–	4.03% (inactive)
CC(=O)CC(=O)Nc1ccc2[nH]c(=O)[nH]c2c1	–	-0.584% (inactive)
C[N+]1([O-])CCOCC1	–	-0.32% (inactive)
O=C1OC2(c3ccc(O)cc3Oc3cc(O)ccc32)c2ccccc21	inactive	–
Cc1c(O)cccc1C(=O)N[C@@H](CSc1ccccc1)[C@H](O)CN1C[C@H]2CCCC[C@H]2C[C@H]1C(=O)NC(C)(C)C	inactive	–
O=c1n(CC2CO2)c(=O)n(CC2CO2)c(=O)n1CC1CO1 (stereo not given)	inactive	–
Cc1cc(OCCOCC[N+](C)(C)Cc2ccccc2)ccc1C(C)(C)CC(C)(C)C	inactive	–
CCCCCCC(O)CCCCCCCCCCC(=O)O (stereo not given)	inactive	–
Cc1scc2c1N(C(=O)CN1CCN(C)CC1)c1ccccc1NC2=O	–	-0.809% [at 42.5 µM, hits give high values] (inactive)
COc1nc(C)nc(Cl)c1NC1=NCCN1	–	-0.0585% [at 42.5 µM, hits give high values] (inactive)
CCN1CCCC1CNC(=O)c1cc(S(=O)(=O)CC)c(N)cc1OC (stereo not given)	–	1.91% [at 42.5 µM, hits give high values] (inactive)
Cc1cc(Cc2cc(C)cc(C(C)(C)C)c2O)c(O)c(C(C)(C)C)c1	inactive	–
Cc1ccc(S(=O)(=O)Oc2ccc(N=Nc3ccc(-c4ccc(N=Nc5c(O)ccc6cc(S(=O)(=O)O)cc(S(=O)(=O)O)c56)c(C)c4)cc3C)cc2)cc1	inactive	–
